Screens from PubChem BioAssay.
POLB inh = inhibitors of human DNA polymerase beta; P06746; 340,000 compounds, 1.3% hits; Potency, µM (top dose mostly 114 µM), for the others: at the highest dose activity change, negative = inhibition, hits mostly inhibitors; Pol beta primer extension/strand displacement, fluorescence kinetic; AID 485314; note: % is set by controls: 0 for no effect and ±100 for the full control effect
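Kinetic readout of DNA synthesis with strand displacement by Pol beta. Compound and 10 nM enzyme sit 15 min at room temperature; 50 nM substrate starts the reaction, read immediately and at 10 min.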
Pol iota inh = DNA polymerase iota (human) inhibition; Q9UNA4; Potency, µM (highest dose often 115 µM), inactives show at the top dose activity, negative = inhibition, hits mostly inhibitors; Pol iota fluorescent replication assay, 10 min; 390,000 compounds, 1% hits
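Fluorescent replication assay read twice, at 0 min and 10 min after adding 50 nM (final) substrate. Enzyme (10 nM) and compounds were first incubated 15 min at room temperature; enzyme-free buffer wells were negative controls.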
POLK inh = inhibitors of human DNA polymerase kappa; 400,000 compounds, 0.53% hits; Potency, µM (top dose mostly 107 µM), for inactives: at the top dose activity, negative = inhibition, hits mostly inhibitors; purified Pol kappa, fluorescent DNA synthesis assay, 10 min; AID 588579; note: % is set by controls: 0 for no effect and ±100 for the full control effect
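Inhibition of 10 nM Pol kappa is measured by a fluorescent read-out at 0 and 10 min following addition of 50 nM substrate (final), with a 15-min room-temperature compound preincubation.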
L3MBTL1 block = L3MBTL1 (human) inhibition; Potency, µM (highest dose often 57.1 µM), without a hit: top-dose activity, negative = inhibition, usual class: inhibitors; AlphaScreen L3MBTL1–H3K9me1 peptide binding; AID 485360; 230,000 compounds, 0.66% hits; note: % is set by controls: 0 for no effect and ±100 for the full control effect; nearly all actives have a fitted effect of over 60% in size
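Displacement of a biotinylated histone H3(1-15) peptide monomethylated at Lys9 (75 nM) from L3MBTL1 (50 nM) was measured by AlphaScreen after a 30 min room-temperature compound incubation; cefsulodin titration served as intraplate control.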
POLH inh = blocks human DNA polymerase eta activity; Q9Y253; recombinant Pol eta, fluorescent DNA replication assay; Potency, µM (series often up to 114 µM), for the others: at the highest dose activity change, negative = inhibition, actives largely listed as inhibitors; AID 588591; 390,000 compounds, 1.2% hits; note: % is set by controls: 0 for no effect and ±100 for the full control effect
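Pol eta (10 nM) was preincubated with compounds for 15 min at room temperature, after which fluorescent replication substrate (50 nM final) was added to start the reaction. Fluorescence was read kinetically at 0 and 10 min.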
WRN inhibitor = blocks human WRN helicase; 360,000 compounds, 0.46% hits; WRN helicase unwinding, fluorescent forked duplex, kinetic; Q14191; Potency, µM (doses to about 114 µM), for the others: top-dose activity change, negative = inhibition, hits mostly inhibitors; note: % is set by controls: 0 for no effect and ±100 for the full control effect; nearly all actives have a fitted effect of over 55% in size
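Screening of the MLSMR collection measured strand separation of a quenched forked DNA duplex (100 nM) by 20 nM WRN with 2 mM ATP, all final. Compounds were preincubated with enzyme 15 min at room temperature.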
An asterisk follows results filed as active; ? = inconclusive; · = not tested or not shown; [ ] = remark or other dose. An excerpt weighted towards active compounds, which were near 2.5% of everything screened. Calls come from the whole dose curve; as a rule, active = well fitted curve in the direction sought with a large enough effect; inconclusive = small, poorly fitted or top-dose-only effect, or another doubt; inactive = no such curve, though single readings can be large; an effect the other way counts as inactive or inconclusive. Potency is the fitted concentration of half-maximal effect.

SMILES | POLB inh | Pol iota inh | POLK inh | L3MBTL1 block | POLH inh | WRN inhibitor
Cc1nc(CC(=O)NNS(=O)(=O)c2ccc3ccccc3c2)cs1 | -2% | 2% | 0% | 2% | -28% | 1%
CCCCOc1ccc(C2OC34CCCCC3C(C#N)(C#N)C2(C#N)C(=N)O4)cc1 (stereo not given) | 1% | 16µM* | -34% | · | ? | ?
Cc1cc(NC(=O)c2cc(-c3ccccn3)nc3c(Cl)cccc23)no1 | -26% | -5% | 0% | · | -22% | -31%
COCCCNC(=O)NC(=O)c1ccccc1 | ? | -16% | -10% | -1% | -8% | 3%
O=C(N/N=C/c1ccc(Br)cc1)c1ccc(F)cc1 | -10% | -3% | -5% | 0% | -11% | 1%
CCCc1nc2sc3c(c2c(=O)[nH]1)CCCC3 | 4% | 113% | -15% | 14% | -18% | 10%
Cc1c(-c2ccc(Br)cc2)nc2ccccn12 | 2%[57.1 µM] | 0% | -5% | 3% | -14% | -5%
CCCN(CCC)CCCNC(=O)c1cn(C)c2ccc(S(=O)(=O)N(C)C3CCCCC3)cc2c1=O | 0% | -11% | -4% | · | -3% | 6%
CN(C)c1ccc(C=O)c(F)c1 | · | 34% | -6% | · | · | ·
COc1ccc(CCNC(=O)c2c[nH]n3c(=O)c(Cc4ccccc4Cl)c(C)nc23)cc1OC | 79µM* | -18% | 6%[60.1 µM] | · | · | ·
C#Cc1ccc([C@@H]2C=C(C(=O)NCc3ccccc3)O[C@H](OCCCCO)C2)cc1 | · | 50µM* | ? | · | 45µM* | -26%
COc1ccc(CCNC(=O)COc2ccc(S(=O)(=O)NCC(C)C)cc2Cl)cc1OC | 2%[57.1 µM] | 124% | -7% | -6% | -14% | 3%
CN(C)C(=O)CSc1ccc(S(=O)(=O)N2CCCC2)cn1 | · | 40% | -8% | -1% | -6% | -12%
CCn1cc(C(=O)NCCC(=O)NCCCO)c(=O)c2cc3c(cc21)OCO3 | -16% | -13% | -15% | · | -6% | -10%
COc1ccc(C(=O)Nc2ccccc2C(=O)NC(Cc2ccc(O)cc2)C(=O)NNC(=O)c2ccccc2Cl)cc1 (stereo not given) | ? | ? | -17% | -4% | ? | -7%
CCSc1nnc(NC(=O)CC)s1 | 18% | -15% | -9% | · | -2% | -3%
COc1ccc2c(c1)CCc1sc(NC(=O)c3cccc(Br)c3)nc1-2 | 3% | 4% | -13%[60.1 µM] | · | 0% | ·
COCCN=c1scc(-c2cccs2)n1/N=C/c1ccc(O)c(O)c1O | 4.5µM* | ? | ? | ? | ? | -36%[57.1 µM]
N#Cc1ccc2c(c1)C[C@]1(c3ccsc3)Oc3c(c(=O)oc4ccc(F)cc34)C2O1 | 11µM* | · | · | · | · | ·
Fc1cccc(Nc2nc(-c3ccncc3)nc3ccccc23)c1 | 13µM* | ? | -23% | 17% | 14µM* | ?
Cc1c(OCC(=O)N[C@H](C(=O)O)c2ccccc2)ccc2c3c(c(=O)oc12)CCCC3 | ? | ? | ? | · | 56µM* | -6%[11.6 µM]
O=C(O)c1cc(O)c2c(c1)[C@@H]([C@H]1c3cc(C(=O)O)cc(O)c3C(=O)c3c(O[C@@H]4O[C@H](CO)[C@@H](O)[C@H](O)[C@H]4O)cccc31)c1cccc(O[C@@H]3O[C@H](CO)[C@@H](O)[C@H](O)[C@H]3O)c1C2=O | · | -94% | 1.3µM* | 0.11µM* | 0.79µM* | 3.2µM*
CC1(C)OC(=O)C2(Cc3ccccc3N3CCCC32)C(=O)O1 (stereo not given) | · | 79µM* | ? | · | · | ·
COc1ccc(C(=O)NCC(=O)OCC(=O)Nc2ncc(Cl)cc2Cl)cc1[N+](=O)[O-] | · | 19% | -23% | -5% | 50µM* | -9%[11.6 µM]
CCN(CCCNC(=O)c1ccc(Sc2ccc(Cl)cc2)c(NC(C)=O)c1)c1cccc(C)c1 | -1% | 7% | -9%[60.1 µM] | · | -22% | ·
SMILES | POLB inh | Pol iota inh | POLK inh | L3MBTL1 block | POLH inh | WRN inhibitor
COc1cc2sc3ccc(-c4ccc5[nH]ccc5c4)cc3c(=O)c2cc1OC | · | 79µM* | -44% | · | -6% | -10%
COc1ccc(N=Cc2oc3ccc4ccccc4c3c2O)cc1 | 11µM* | ? | -29% | 27% | -27% | -15%[11.6 µM]
CCOC(=O)/C=C1\SCC(=O)N1Cc1nnc(-c2ccccc2Br)o1 | 22µM* | ? | -7% | · | ? | -18%
C=CC1=C(C)C2=NC1=CC1=NC(=CC3=NC(=CC4=NC(=C2)C(C)=C4CCC(=O)O)C(CCC(=O)O)=C3C)C(C=C)=C1C.[Zn] | · | · | 3.5µM* | · | · | ·
COc1ccc(C2=NN(C(=O)CSc3nc4ncc(Cl)cc4[nH]3)C(c3ccco3)C2)cc1 (stereo not given) | 11% | 45µM* | 89µM* | -20% | -11% | -28%
CCOc1ccccc1NC(=O)c1cc2cc3cc(C)ccc3nc2s1 | -21% | 5% | -4%[60.1 µM] | · | -12% | ·
O=C(CCl)N1c2ccccc2Sc2ccc3ccccc3c21 | · | · | · | · | 14µM* | -16%
CC1(C(=O)O)CCC(C(=O)NC2CCCCCC2)C1(C)C (stereo not given) | 20% | ? | -2% | -9% | 6% | -1%
Oc1ccc(/C=N/N(Cc2ccccc2)c2ccccc2)c(O)c1O | 6.3µM* | 39% | -38% | · | -25% | ?
COc1ccc(S(=O)(=O)N(Cc2ccccc2)c2ccccc2C(=O)Nc2ccccc2C(=O)NCc2ccco2)cc1 | 89µM* | -5% | -20% | -3% | -19% | -10%
CC(=O)c1ccccc1NS(=O)(=O)c1ccc2c(c1)CC(=O)N2 | · | -20% | -27% | -10% | -3% | -6%
CN(C)c1ccc(CNC(=O)c2ccc3nc(CCc4ccccc4)oc3c2)cc1 | 38% | 16% | -9%[60.1 µM] | · | -12% | ·
N#Cc1cccc(C(=O)Nc2ccc(S(=O)(=O)Nc3nccs3)cc2)c1 | · | -20% | -13% | 5% | -1% | -1%
CC1=C(c2ccccc2)[N+](=O)C2(CCCC2)N1[O-] | 19% | 8% | -7% | 4% | 4% | 8%
C=CC[n+]1ccc(/C=C2\C=Cc3cc(C)ccc3N2CC)c2ccccc21 | ? | ? | 50µM* | · | -15% | 40µM*
O=C(Nc1ncccn1)C1CCCN1S(=O)(=O)c1ccc(Cl)c(Cl)c1 (stereo not given) | 17% | 16% | -7%[60.1 µM] | 1% | 79µM* | 1%[11.6 µM]
CC(C)CN(CC(C)C)C1=N/C(=C\c2ccco2)C(=O)N1c1ccccc1 | 28µM* | ? | -39% | -15% | -11% | -17%
Cc1ccc(-c2nc(SCC(=O)N(C)c3c(N)n(Cc4ccccc4)c(=O)[nH]c3=O)n[nH]2)cc1 | 89µM* | 31% | -3% | · | -23% | -1%
O=C1N2CCCCC1(c1ccccc1)CCCC2 | · | · | · | · | · | 0%
COc1ccccc1CNC(=O)c1ccccc1C(=O)NC(CC(C)C)C(=O)NCc1ccccc1OC (stereo not given) | 4% | 71µM* | -12% | · | -34% | 2%
CCN(CC)C(=O)C1CCCN(C(=O)Nc2ccc3nsnc3c2)C1 (stereo not given) | 8% | 0.89µM* | -6% | 21% | ? | -20%
COc1ccc(C(NC(=O)/C=C\c2ccco2)c2ccc(OC)c(OC)c2)cc1 (stereo not given) | ? | ? | -18% | -25% | ? | -4%
COc1ccccc1NC(=O)c1cc2ccc(O)cc2o/c1=N\O | -17% | -12% | -35% | -3% | ? | ?
